Only some compounds are listed: those with a hit (about 3.3% of all), similar ones and a draw of the others.
Sm TGR inh = blocks Schistosoma mansoni thioredoxin glutathione reductase; purified TGR, DTNB reduction, TNB absorbance 405 nm; Q962Y6; Potency, µM (highest dose often 114 µM), for the others: at the top dose activity change, negative = inhibition, most hits filed as inhibitors; hit rate 3% among 360,000; AID 485364; note: % is set by controls: 0 for no effect and ±100 for the full control effect; nearly all actives have a fitted effect of over 60% in size
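Kinetic colorimetric format: TGR-catalysed, NADPH-driven DTNB reduction monitored via TNB absorbance. Enzyme dispensed at 20 nM; compound exposure 15 min at room temperature before reaction start.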
AmpC detergent = AmpC beta-lactamase inhibition with detergent present. Potency, µM (doses to about 114 µM), inactives show at the top dose activity change, negative = inhibition, hits mostly inhibitors. AID 485294. AmpC hydrolysis of nitrocefin, absorbance 480 nm, 0.01% Triton. hit rate 0.041% among 370,000;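 note: 0% = no-compound wells and -100% = no-enzyme wells; nearly all actives have a fitted effect of over 25% in size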
Target sequence (P00811 whole entry, looked up): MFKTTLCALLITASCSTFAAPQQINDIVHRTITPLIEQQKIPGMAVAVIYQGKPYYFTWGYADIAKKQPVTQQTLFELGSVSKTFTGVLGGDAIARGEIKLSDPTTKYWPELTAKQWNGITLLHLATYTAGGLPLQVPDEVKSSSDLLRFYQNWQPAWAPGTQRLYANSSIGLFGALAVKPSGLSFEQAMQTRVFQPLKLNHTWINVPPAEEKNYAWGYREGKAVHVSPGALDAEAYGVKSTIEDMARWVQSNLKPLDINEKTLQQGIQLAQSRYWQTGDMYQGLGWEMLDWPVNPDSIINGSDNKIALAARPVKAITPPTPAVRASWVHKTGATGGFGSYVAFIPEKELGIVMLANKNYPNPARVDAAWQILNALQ
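AmpC (5.3 nM in the dispensed reagent) in 20 mM phosphate pH 7.0 with 0.01% (detergent screen) or 0.0001% Triton X-100 was preincubated with compounds for 15 min at room temperature. Nitrocefin was then added from an 800 uM solution, and hydrolysis was followed at 480 nm.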
RE007 growth inh = less growth of the S. pombe RE007 Vpr strain; S. pombe RE007 Vpr strain, BacTiter-Glo ATP luminescence, 24 h; hit rate 0.21% among 360,000; Potency, µM (titrated, usually from 92.2 µM), inactives show top-dose activity change, negative = less growth, hits mostly inhibitors; active = well fitted falling curve with a large enough effect; inconclusive = small, poorly fitted or top-dose-only effect; inactive = no such curve, though single readings can be large or run the other way; note: % is set by controls: 0 for no effect and ±100 for the full control effect; nearly all actives have a fitted effect of over 50% in size
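Fission yeast RE007 carrying one integrated HIV-1 vpr copy, seeded at OD 0.01 in PMG+AL medium with 23 nL pinned compound. Grown 24 h at 30 degrees; viability read by BacTiter-Glo luminescence after 5 min.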
AmpC no deterg = blocks E. coli AmpC beta-lactamase in detergent-free assay; AmpC nitrocefin hydrolysis, absorbance 480 nm, 0.0001% Triton; Potency, µM (doses to about 57.1 µM), for inactives: at the highest dose activity change, negative = inhibition, hits mostly inhibitors; hit rate 0.52% among 330,000; AID 485341;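 note: plate controls were no compound for no effect and no enzyme for full effect; nearly all actives have a fitted effect of over 20% in size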
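AmpC (5.3 nM in the dispensed reagent) in 20 mM phosphate pH 7.0 with 0.01% (detergent screen) or 0.0001% Triton X-100 was preincubated with compounds for 15 min at room temperature. Nitrocefin was then added from an 800 uM solution, and hydrolysis was followed at 480 nm.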
SARS PLP yeast = blocks SARS-CoV papain-like protease in a yeast assay. Potency, µM (doses to about 32.9 µM), inactives show at the highest dose activity, positive = growth rescue, actives largely listed as activators. hit rate 0.19% among 330,000. S. cerevisiae expressing SARS-CoV PLpro, growth rescue; calls by dose curve; note: 0% is about no effect; nearly all actives have a fitted effect of over 55% in size
Tb PYK inh = inhibitors of Trypanosoma brucei pyruvate kinase; TbPYK enzyme, Kinase-Glo Plus ATP luminescence, 45 min; Potency, µM (doses to about 76.8 µM), for inactives: top-dose activity, negative = inhibition, actives largely listed as inhibitors; hit rate 0.12% among 410,000; note: % is set by controls: 0 for no effect and ±100 for the full control effect; nearly all actives have a fitted effect of over 50% in size
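Enzyme and substrate buffer are dispensed first and compound is pin-transferred. ADP at 130 uM final then starts the reaction, which runs 45 min at room temperature. Detection reagent is added for 10 min before luminescence is imaged.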
* marks the source's active call; other numbers are inactive results; ? = inconclusive; . = no result shown; [ ] = dose if it differs, or a comment. Unless noted, calls come from the whole dose curve; as a rule, active = well fitted curve in the direction sought with a large enough effect; inconclusive = small, poorly fitted or top-dose-only effect, or another doubt; inactive = no such curve, though single readings can be large; an effect the other way counts as inactive or inconclusive. Potency is the fitted concentration of half-maximal effect.

SMILES	Sm TGR inh	AmpC detergent	RE007 growth inh	AmpC no deterg	SARS PLP yeast	Tb PYK inh
Cc1ccc(/C=C/C(=O)Nc2cc(=O)n(C)c(=O)n2C)o1	7.9µM*	4%	-4%	-16%	-27%	?
COc1ccccc1N1CCN(C(=O)c2cnn(-c3ccc(C)c(C)c3)c2C2CCN(C(=O)OC(C)(C)C)CC2)CC1	6%	22%	.	.	.	-1%[15.4 µM]
COc1cc(OC)nc(-n2ncc(Br)c(Br)c2=O)n1	1.8µM*	-5%	-13%	-22%	-57%	20%
O=C(CCl)N1CCN(S(=O)(=O)c2ccc3ccccc3c2)CC1	5.6µM*	4%	2%	1%	8%	1%
CCOc1ccc(C2C(C(N)=O)=C(C)Nc3nc(SCc4ccccc4F)nn32)cc1 (stereo not given)	-3%	2%	.	.	.	-3%
S=c1[nH]nc(-c2ccccc2)n1/N=C/c1cccs1	-10%	2%	-13%	-32%	-1%	11µM*
O=C(Nc1cccnc1)c1ccc(N2CCCC2)c([N+](=O)[O-])c1	-29%	-1%	-17%	-25%	1%	1%
O=C(NCCCN1CCCC1=O)c1cc2nc(-c3ccco3)cc(C(F)(F)F)n2n1	-35%	-4%	-12%	0%	22µM*	5%
O=C(O)Cc1cccc(OCCCN(Cc2cccc(C(F)(F)F)c2Cl)CC(c2ccccc2)c2ccccc2)c1	.	.	.	.	.	6%
COc1ccc(-c2ccc(C#N)c(SCC(=O)NC3CC3)n2)cc1OC	8%	-7%	6%	-27%	1%	-1%
Cc1ccc(C)n1C(CC(=O)O)c1ccc(C#N)cc1 (stereo not given)	40µM*	2%	7%	-13%	0%	-1%
O=C(Oc1ccc2c(c1)OCO2)c1cc2c(s1)CCC2	-19%	-12%	-16%	16µM*	1%	-5%
Cn1cnc([N+](=O)[O-])c1S(=O)(=O)c1ccc(Cl)cc1	0.1µM*	?	?	-48%	-43%	-4%
CC/C=C(/C(=O)N[C@@H]1C(=O)N2C(C(=O)OCOC(=O)C(C)(C)C)=C(COC(N)=O)CS[C@H]12)c1csc(N)n1	.	.	.	.	.	-6%
COCCCNC(=O)c1c(NC(=O)c2cc(=O)c3ccccc3o2)sc2c1CCCC2	-1%	7%	.	.	.	-3%
CCC(=O)N1c2ccccc2CC1C(=O)NCCc1cc(OC)c(OC)c(OC)c1 (stereo not given)	-8%	?	.	.	.	5%
COc1cccc(-c2nc(CS(=O)(=O)CC(=O)NCc3cccc(Cl)c3)c(C)o2)c1	?	2%	.	.	.	1%
CS/C(=C\[N+](=O)[O-])Nc1ccc(F)cc1	0.25µM*	2%	-25%	.	.	3%
O=C(Nc1ccc(Oc2ccccc2)cc1)C1CCN(S(=O)(=O)c2ccccc2)CC1	1%	-6%	.	.	.	-5%
Cc1ccc(C(=O)n2ncn(C)c2=S)cc1	18µM*	2%	11%	-22%	-1%	?
CC1C(=O)Nc2ccc(S(=O)(=O)N3CCCCC3)cc2NC1=O (stereo not given)	-6%	-1%	.	.	.	8%
COc1ccc2cc(C3C(C#N)=C(N)OC(C)=C3C(C)=O)c(Cl)nc2c1 (stereo not given)	-3%	5%	-13%	-21%	0%	1%
COc1ccc(-c2cc(C(F)(F)F)n3nc(C(=O)Nc4sc5c(c4C#N)CCC(C)C5)cc3n2)cc1OC (stereo not given)	2%	-1%	.	.	.	2%
O=S(=O)(CCN1CCN(c2ccccn2)CC1)c1ccc(Cl)cc1Cl	10%	7%	?	43%	-5%	0%
COc1ccc(C(Nc2cc(C)ccn2)c2ccc3ccc(C)nc3c2O)cc1 (stereo not given)	0.4µM*	-2%	-5%	-5%	21%	-2%
SMILES	Sm TGR inh	AmpC detergent	RE007 growth inh	AmpC no deterg	SARS PLP yeast	Tb PYK inh
Cc1cc(C)c(S(=O)(=O)NCC(c2cccs2)S(=O)(=O)c2ccccc2)c(C)c1 (stereo not given)	0.32µM*	10%	.	.	.	2%
CCOc1cc(C2Nc3cccc4cccc(c34)N2)ccc1O	11µM*	?	-7%	-57%	-3%	-19%
Cc1ccc(/C=C2/NC(=O)N(c3ccccc3)C2=O)o1	32µM*	-2%	63µM*	-26%	-26%	?
COc1cc(OC)cc(-c2nnc(SCC(=O)N3CCC(C)CC3)o2)c1	2%	12%	.	.	.	-9%
CC#CCC(C)[C@H](O)/C=C/C1[C@H](O)C[C@@H]2C/C(=C\CCCC(=O)O)C[C@H]12 (stereo not given in full)	.	.	.	.	.	1%
COCCN1CCN(Cc2cn(C)nc2-c2cccc(Cl)c2)CC1	-4%	-2%	5%	3%	1%	5%
Cc1ccc(C)c(N2CCN(C(=O)CCS(=O)(=O)c3cc4c(cc3Cl)NC(=O)CO4)CC2)c1	3%	-1%	.	.	.	0%
COc1cc(/C=C/[N+](=O)[O-])ccc1O	35µM*	0%	?	-43%	-79%	-28%
COc1ccccc1N(C(C)=O)C1=C(Cl)C(=O)c2ccccc2C1=O	.	.	13µM*	.	.	?
O=C(N/N=C/c1c(O)n(CCc2ccccc2)c(=O)[nH]c1=O)c1ccncc1	18µM*	-1%	.	-34%	-9%	-8%
CCCN1CNC(=S)N(Cc2ccccc2)C1	-4%	-10%	5%	-14%	8%	3%
CCOC(=O)c1cccc(NC(=O)c2cc3c(=O)n(Cc4cccnc4)ccc3nc2C)c1	-3%	21%	.	.	.	-6%
O=C(c1ccco1)N1CCN(C2CC(=O)N(c3ccc(C(F)(F)F)cc3)C2=O)CC1 (stereo not given)	50µM*	-4%	?	108%	-14%	3%
Cc1ccc(NCc2cccn2-c2nnc(N3CCC(C(=O)NCc4ccccc4C)CC3)s2)cc1	-7%	-10%	.	.	.	1%
CC(=O)CCc1oc2ccccc2c1-c1ccccc1	-26%	-1%	-18%	-6%	-3%	3%
S=c1[nH]nc(-c2cccc(Cl)c2)n1Cc1ccccc1	2%	-6%	4%	-19%	3%	?
Cc1nn(-c2ccccc2)c2nc(N)c(C#N)c(-c3ccc(O)c(O)c3)c12	0%	1%	-3%	-50%	0%	7%
O=C(C1CCN(C2CC(=O)N(c3ccc(Cl)cc3)C2=O)CC1)N1CCOCC1 (stereo not given)	14µM*	-15%	13µM*	-12%	-36%	-9%
CCOC(=O)c1cccc(NC(=O)NCCc2c(C)nn(C)c2C)c1	4%	11%	.	.	.	-1%
Cn1c2ccccc2c2c(C(=O)NCc3ccco3)cn(C3CCCCC3)c(=O)c21	79µM*	-12%	9%	4%	-7%	-30%
Cc1cc(O)c(C(C)C)cc1N=Cc1ccccc1O	4µM*	-15%	11%	-17%	-1%	-21%
Cc1cccc(NC(=O)CN2C(=O)C(c3ccccc3)=NC23CCC(C)CC3)c1 (stereo not given)	12%	17%	.	.	.	-1%
C=CCOC(=O)C1=C(C)NC(=S)NC1/C=C/c1ccccc1 (stereo not given)	13%	7%	8%	-49%	4%	3%

Source: PubChem (National Center for Advancing Translational Sciences (NCATS))
